For 39 compounds, outcome and AC50 results are on record in PubChem BioAssay (EPA / NIEHS).

Structures are written as SMILES. More than one record can exist for a structure, and the calls need not agree. The source made the active and inactive calls. Rule for the calls: active = hit-call score of the fitted dose curve at least 0.9, where 1 is the maximum; inactive = score below 0.9.

The term AC50 denotes the concentration giving half of the maximal activity seen.

Read-out in the assay: Peroxisomal acyl-coenzyme A oxidase 1 (ACOX1) gene, ACOX1 (gene 51)
The assay is described as follows: LTEA_HepaRG_ACOX1: Life Technologies and Expression Analysis (LTEA) Assay for Peroxisomal acyl-coenzyme A oxidase 1 (ACOX1) gene using HepaRG (AID 2283467). Particulars: mRNA level, 48 h; actives raise or lower the signal. How it is done: LTEA_HepaRG is a cell based, multiplexed-readout assay that uses HepaRG, a human liver cell line, with measurements taken at 48 hours after chemical dosing on a 96-well plate.LTEA_HepaRG_ACOX1 is one of 102 assay component(s) measured in the LTEA HepaRG cell culture assay. It is a marker of Steatosis.Data from the assay component LTEA_HepaRG_ACOX1 was analyzed into 1 endpoint. This assay endpoint, LTEA_HepaRG_ACOX1, was analyzed with bidirectional fitting relative to DMSO as the negative control and baseline of activity. Using a type of inducible reporter, measures of mRNA induction for gain or loss-of-signal activity can be used to understand regulation of transcription factor activity. To generalize the intended target to other relatable targets, this assay endpoint is annotated to the oxidase intended target family, where the subfamily is steatosis.
A total of 1060 chemcials from the ToxCast library were tested in eight-point concentration-response experiments. Cell culture and cytotoxicity assays were conducted at Thermo Fisher Scientific's Custom Services facility (Madison, WI). A single lot of human HepaRG cells (Thermo Fisher Scientific, Frederick, MD) was used for the cell culture experiments. 96-well format collagen type I coated plates of human HepaRG cells were prepared using established methods. Briefly, cryopreserved HepaRG cells were thawed, plated at a density of approximately 100,000 cells/well in HepaRG Thaw, Plate, and General Purpose media (HPRG770, Thermo Fisher Scientific), and incubated for 48 hours. 0.5% DMSO was selected as vehicle control to balance the requisite need of DMSO in HepaRG cultures to maintain differentiation (for example, baseline metabolism, proportions of hepatocytes vs. cholangiocytes), while enabling further hepatic receptor pathway activation (for example, PXR and CAR) in response to chemical exposure. 48 hours after plating, the culture medium was replaced with HepaRG Serum-Free Incudtion Media. Cells were exposed to each test chemical in duplicate and maintained in CO2 incubators for another 48 hours. Chemical plates were thawed to room temperature and 200x concentrations of treatment groups were prepared. 8-point conentration-reponse curves were made with the highest exposure at 100 uM, followed by half-log dilutions, all in 0.5% DMSO. Each test plate contained variouse controls, induction positive controls (1mM phenobarbital), cytotoxicity positive controls ([…] aflatoxin B1), vehicle controls (0.5% DMSO), and total lysis controls (0.5% DMSO). Cell morphology images were taken using an Essen IncuCyte FLR automated microscope, with six 96-well plates imaged in about 24 minutes. Images were captured and exported and JPEG files. Spent culture media was transfered to black-well plates for the LDH assay, and remaining media was sorted at -80 C for later use. Cells were treated with RLT buffer and frozen until shipped for gene expression analysis. Total RNA was isolated from the cell suspension in 75 uL of Buffer RLT (Qiagen, Germantown, MD 20874) by Quintiles/Expression Analysis (Durham, NC) using a custom isolation procedure. Total RNA from each plate well was transferred to a preamplification plate. Fluidigm's 96.96 Dynamic ArrayTM (Fluidigm, Amsterdam, the Netherlands) technology was used for gene expression analyses by quantitative reverse transcription polymerase chain reaction (qRT-PCR, performed by Quintiles/Expression Analysis, Durham, NC)89. Standard TaqManTM Assays (Applied Biosystems/ThermoFisher Scientific, Foster City, CA) were used to assess the expression of 93 genes selected based on their selectivity and sensitivity to important hepatic receptors known to be modulated by environmental chemicals; importance in human hepatocyte functionality; and hepatotoxicity. […]
Take `CN(C)C(=O)Nc1ccc(Cl)c(Cl)c1`: the call was inactive. As to `Cc1nn(C)c(Oc2ccccc2)c1C=NOCc1ccc(C(=O)OC(C)(C)C)cc1`, the AC50 was 1.74 µM (active). Consider `O=C(O)c1ccccc1`, for which the compound was classed as inactive. On the same count and under the same terms, for `C#CCOC(=O)[C@@H](C)Oc1ccc(Oc2ncc(Cl)cc2F)cc1` the value was “inactive”. Consider `CC(=O)S[C@@H]1CC2=CC(=O)CC[C@]2(C)[C@H]2CC[C@@]3(C)[C@@H](CC[C@@]34CCC(=O)O4)[C@H]12`, for which the AC50 was 50 µM (active). As for `CCCCCOC(=O)COc1cc(N2C(=O)C3=C(CCCC3)C2=O)c(F)cc1Cl`, the compound was called inactive. Regarding `O=C(c1ccccc1)C1CCCCC1`, the compound was called inactive.

Regarding `CC(C)(c1ccc(O)cc1)c1ccc(O)cc1`, the call was inactive and the concentration at half-maximal activity (AC50) was 0.199 µM (active). `CCOC(=O)NCCOc1ccc(Oc2ccccc2)cc1`: the result was inactive.

As for `CCCCOCCOCCOCc1cc2c(cc1CCC)OCO2`, the result was inactive. Turning to `CSC(=O)c1cccc2nnsc12`, the compound was classed as inactive. `CC(C)CCCCCCc1ccc(O)cc1`: the call was inactive.

For the compound `C=CCOC(Cn1ccnc1)c1ccc(Cl)cc1Cl` (stereo not given), the half-maximal activity concentration (AC50) is 45 µM (active). With `CCN(Cc1c(F)cccc1Cl)c1c([N+](=O)[O-])cc(C(F)(F)F)cc1[N+](=O)[O-]`, the compound was classed as inactive. In the case of `CCOC(=O)c1ccc(O)cc1`, the compound was classed as inactive. For the compound `c1ccc2[nH]c(-c3cscn3)nc2c1`, the compound was called inactive.

Turning to `CCSC(=O)N(CC(C)C)CC(C)C`, the outcome was inactive. On the same count and under the same terms, then `CCCCOC(=O)C(C)Oc1ccc(Oc2ccc(C(F)(F)F)cn2)cc1` (stereo not given), with “inactive”. Consider `CC(=O)[C@H]1CC[C@H]2[C@@H]3CCC4=CC(=O)CC[C@]4(C)[C@H]3CC[C@]12C`, for which the AC50 is 75.8 µM (active). As to `CC1(C)C(C=C(Cl)Cl)C1C(=O)OCc1cccc(Oc2ccccc2)c1` (stereo not given), the compound was classed as inactive. For `CCCN(CCC)C(=O)SCC`, the call was inactive. As to `CCOC(=O)C(C)Oc1ccc(Oc2nc3ccc(Cl)cc3o2)cc1` (stereo not given), the result was inactive. Still for that read-out and setting: for `C[C@]12C[C@H](O)[C@H]3[C@@H](CCC4=CC(=O)CC[C@@]43C)[C@@H]1CC[C@@H]2C(=O)CO` the value was “inactive”. Same read-out and setting: then `COc1c(Cl)ccc(Cl)c1C(=O)O`, with “inactive”. As for `CCCCC(CC)COC(=O)c1ccccc1C(=O)O` (stereo not given), the result was inactive.

Consider `S=C([S-])NCCNC(=S)[S-].[Mn+2]`, for which the AC50 is 2.64 µM (active). With `O=C(c1ccc(O)cc1O)c1ccc(O)cc1O`, the result was inactive. As for `CCOC(=O)C(C)Oc1ccc(Oc2cnc3cc(Cl)ccc3n2)cc1` (stereo not given), the result was inactive. Regarding `c1ccc(Nc2ccccc2)cc1`, the call was inactive. The same measure, in the same setting: for `CC(C)(C)[C@@H](O)[C@@H](Cc1ccc(Cl)cc1)n1cncn1` the value was “inactive”; for `CCC(C)OC(=O)N1CCCCC1CCO` (stereo not given), “inactive”. On the same count and under the same terms, then `CCCCC(CC)CN1C(=O)C2C3C=CC(C3)C2C1=O` (stereo not given), with “inactive”; and `COC(=O)c1ccccc1C(=O)O`, with “inactive”; and `CCCOC(=O)c1ccc(C(=O)OCCC)nc1`, with “inactive”. `N[C@@H](Cc1cc(I)c(Oc2ccc(O)c(I)c2)c(I)c1)C(=O)O`: the AC50 is 7.94 µM (active). Take `N#CSCSc1nc2ccccc2s1`: the call was inactive. Consider `OB(O)O`, for which the call was inactive. With `COC(=O)CSc1cc(N=c2sc(=O)n3n2CCCC3)c(F)cc1Cl`, the result was inactive.

In the case of `CCOC(=O)COc1cc(-n2ncc(C(F)(F)F)c(C)c2=O)c(F)cc1Cl`, the compound was called inactive.
